SMN2 splice up: increases expression of the SMN2 splice variant; Potency, µM (highest dose often 46.1 µM), actives largely listed as activators; 2.8% of 210,000 active; HEK293 SMN2-luciferase splicing reporter, luminescence, 30-36 h; further: nearly all actives have a fitted effect of over 55% in size
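HEK293 cells carry an SMN2 minigene-luciferase reporter in which exon 7 inclusion puts luciferase in frame. Cells were seeded at 2000 cells/well, attached for 10-12 hours, then exposed to compounds for 30-36 hours at 37C before ONE-Glo luminescence.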
ELG1 genotoxic: induces genotoxicity in HEK293T cells with luciferase-tagged ELG1; HEK293T ELG1-luciferase reporter, luminescence, 16 h; Potency, µM (top dose mostly 46 µM), hits mostly activators; 1.3% of 330,000 active; AID 504466; further: nearly all actives have a fitted effect of over 60% in size
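Cells (2,000/well) expressing the ELG1-luciferase fusion are dosed by pin tool and kept 16 hr at 37 °C, 5% CO2. Signal comes from ONE-Glo luciferase reagent after 30 min at room temperature.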
FLuc modulator: counter-screen for miR-21 project: firefly luciferase inhibitors or activators; P08659; purified FLuc, Km substrates, luminescence inhibition; Potency, µM (titrated, usually from 57.5 µM), usual class: inhibitors; 6.9% of 360,000 active; AID 588342; further: nearly all actives have a fitted effect of over 55% in size
Target sequence (P08659 whole entry, looked up): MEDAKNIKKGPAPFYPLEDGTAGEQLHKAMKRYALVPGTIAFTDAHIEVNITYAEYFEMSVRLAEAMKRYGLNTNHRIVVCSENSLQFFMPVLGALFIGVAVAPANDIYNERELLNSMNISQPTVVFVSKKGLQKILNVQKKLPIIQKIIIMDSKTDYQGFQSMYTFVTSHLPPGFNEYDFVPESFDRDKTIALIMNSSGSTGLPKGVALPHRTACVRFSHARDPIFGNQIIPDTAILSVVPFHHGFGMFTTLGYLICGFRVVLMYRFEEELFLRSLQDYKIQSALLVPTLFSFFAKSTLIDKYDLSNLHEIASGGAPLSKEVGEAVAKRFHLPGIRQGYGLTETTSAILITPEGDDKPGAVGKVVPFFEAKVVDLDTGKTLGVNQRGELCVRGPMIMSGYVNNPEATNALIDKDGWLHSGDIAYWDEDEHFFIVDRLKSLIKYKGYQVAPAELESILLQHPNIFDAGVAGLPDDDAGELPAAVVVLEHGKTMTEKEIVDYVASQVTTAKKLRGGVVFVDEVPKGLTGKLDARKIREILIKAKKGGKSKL
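Purified P. pyralis luciferase (10nM final) with 10uM D-luciferin and 10uM ATP (Km levels) in 50mM Tris acetate pH 7.5, 10mM Mg acetate, 0.01% Tween-20, 0.05% BSA; qHTS 6-point titration, ~60 µM downward; luminescence read.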
NPC1 promoter act: activators of NPC1 promoter; 2.4% of 320,000 active; Potency, µM (doses to about 9.22 µM), usual class: activators; Huh7 NPC1 promoter luciferase reporter, 24 h; further: nearly all actives have a fitted effect of over 60% in size
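Compounds in DMSO were transferred onto Huh7 NPC1-luciferase reporter cells pre-incubated 2 h; after 24 h at 37 °C, Amplite reagent was dispensed and luminescence recorded 10 min later.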
Rab9 prom act: Rab9 promoter activation | 2.8% of 320,000 active | AID 485297 | Huh7 Rab9 promoter-luciferase reporter, luminescence, 24 h | Potency, µM (titrated, usually from 9.22 µM), most hits filed as activators; further: nearly all actives have a fitted effect of over 60% in size
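Huh7 reporter line, Rab9 promoter upstream of luciferase. Compound exposure 24 h at 37 °C in reduced-serum medium with 10% FBS. Read-out: luminescence.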
A number is an active result; - = inactive; ? = inconclusive; . = no result given; [ ] = dose if it differs, or a comment. Hits are enriched below; roughly 7.4% of the tested compounds scored in any of these assays. The call rests on the fitted dose curve; in most records, active means well fitted curve in the direction sought with a large enough effect; inconclusive means small, poorly fitted or top-dose-only effect, or another doubt; inactive means no such curve, though single readings can be large; an effect the other way counts as inactive or inconclusive.

SMILES | SMN2 splice up | ELG1 genotoxic | FLuc modulator | NPC1 promoter act | Rab9 prom act
CCCCc1ccc(NC(=O)CSc2nc(=O)n(CCN(CC)CC)c3c2CCC3)cc1 | . | - | - | - | -
O=C(NCC1CC1)Nc1cccc(Cl)c1 | . | - | ? | - | -
COC(=O)/C=C1/SC(=NC(=O)c2ccc(OC)cc2)NC1=O | . | - | 26.9µM | - | -
CCOc1cccc(C(=O)Nc2cc(C)ccc2NC(=O)c2ccco2)c1 | . | - | - | - | -
COc1ccc(S(=O)(=O)c2cn(CC(=O)Nc3cc(C)ccc3C)c3ccccc3c2=O)cc1 | - | . | - | . | .
CCOC(=O)c1cc2c(nc1N)CC(C)(CC)OC2 (configuration not stated) | ? | 13µM | ? | ? | 3.16µM
N/C(=N\OC(=O)COc1ccccc1Cl)c1ccc(Cl)cc1 | ? | ? | ? | - | -
Cc1cc(C)c(C(=O)COC(=O)c2cccnc2Cl)c(C)c1 | - | - | 16.9µM | - | -
Fc1ccc(OCc2nc(-c3cccs3)no2)cc1 | ? | ? | 11µM | 3.2µM | 2.5µM
CC(C)CC(=O)/C=C/n1c(=S)oc2ccccc21 | - | - | 0.95µM | - | -
CCOC(=O)C1CCN(C(=O)CSCc2nc(-c3ccc(OCC)cc3)oc2C)CC1 | - | 21µM | ? | - | -
Cc1nc(N)sc1-c1csc(Nc2ncccn2)n1 | 5.6µM | 23µM | 3µM | ? | 0.56µM
COc1ccc(S(=O)(=O)NC(C)C(=O)Nc2ccc3c(c2)OCCO3)cc1OC (configuration not stated) | . | - | - | - | -
O=C(N/N=C/C(Cl)=C/c1ccccc1)c1ccccn1 | 12.6µM | ? | 4.78µM | 3.98µM | 1.78µM
CCCCN(CC)CCCNC(=O)Nc1sc2nc3n(c(=O)c2c1C)CCC(C)CC3 (configuration not stated) | - | . | - | . | .
Cc1ccc(Nc2nc(NCCO)c3ccccc3n2)cc1C | . | - | 7.6µM | - | -
O=C(CCCc1ccccc1)c1ccc2c(c1)OCCO2 | - | ? | 0.076µM | - | -
Cc1cccc(/C=C(\C(=O)C(=O)O)c2ccc3ccccc3n2)c1 | 22µM | 15µM | ? | 2.2µM | 2.2µM
Cc1ccc(NC(=O)/C=C/C(=O)O)c([N+](=O)[O-])c1 | - | - | - | - | -
Cc1ccc(C(=O)NNC(=O)c2ccccc2)cc1S(=O)(=O)N1CCCCC1 | . | - | 21µM | - | -
O=C(Nc1ccc(Br)cc1)C1CCN(c2ncccn2)CC1 | - | . | - | . | .
COC(=O)c1ccc(/C=C/C(=O)c2ccc(OC)c(OC)c2)cc1 | - | - | ? | - | -
Cc1ccc(-c2nc3sc(C(N)=O)c(N)c3c3c2CCCC3)cc1 | - | - | - | - | -
CN(C(=O)CSc1nnc(-c2ccc(F)cc2)n1C)C1CCS(=O)(=O)C1 (configuration not stated) | . | - | . | . | .
Cn1c(NC(=O)/C=C\c2ccccc2)cc(=O)n(C)c1=O | . | ? | ? | - | 3.5µM
SMILES | SMN2 splice up | ELG1 genotoxic | FLuc modulator | NPC1 promoter act | Rab9 prom act
COc1ccccc1CNC(=O)C1CCCN(c2nnc(-n3c(C)ccc3C)s2)C1 (configuration not stated) | - | . | - | . | .
O=C(Nc1cccc(NC(=O)c2ccc(-c3cccc(Br)c3)o2)c1)c1ccco1 | - | - | ? | - | -
CCc1cccc(CC)c1-n1c(SCC(=O)N2CCCc3ccccc32)nc(O)cc1=O | . | - | . | . | .
NC(N)=NCCC[C@H](NC(=O)[C@@H](N)Cc1ccc(O)cc1)C(=O)O | - | . | . | . | .
O=C(N/N=C/c1ccc(Cl)cc1Cl)c1cccc(N2CCCC2=O)c1 | . | - | 6.7µM | - | -
CCc1ccc(C(=O)N/N=C(\C)c2ccncc2)s1 | . | ? | 17µM | 3.5µM | 3.2µM
Brc1ccc(-c2nc3ccccn3c2Nc2ccc3c(c2)OCCO3)o1 | ? | . | 13µM | . | .
COc1cccc(CCNC(=O)c2c(O)nc3c(C)cccn3c2=O)c1 | - | . | - | . | .
CNc1ccc(/C=C/C(=O)c2ccc3c(c2)OCCO3)cc1[N+](=O)[O-] | - | ? | 6µM | - | -
O=C(Oc1ccc(Br)cc1)c1cncc(Br)c1 | - | - | 4.78µM | - | -
